Screening results deposited in PubChem by ICCB-Longwood Screening Facility, Harvard Medical School.
AID504770: growth inhibitors of E. coli YBA685 in a screen for V. cholerae RctB (chromosome II replication) inhibitors. z-score (concentration not given with the values). hit rate 0.27% among 130,000. AID 504770. E. coli YBA685 rctB-dependent plasmid, OD600 growth, 3 h; stronger effect = lower value; in the data active = z-score below about -2, passing the limit was not always enough
MenB inh: Mtb MenB enzyme inhibition; inhibition, % (concentration not given with the values); AID 540299; MenB enzyme assay, absorbance read-out; hit rate 0.43% among 100,000; P9WNP5; in the data active = inhibition above about 21%, passing the limit was not always enough
Target sequence (P9WNP5 whole entry, looked up): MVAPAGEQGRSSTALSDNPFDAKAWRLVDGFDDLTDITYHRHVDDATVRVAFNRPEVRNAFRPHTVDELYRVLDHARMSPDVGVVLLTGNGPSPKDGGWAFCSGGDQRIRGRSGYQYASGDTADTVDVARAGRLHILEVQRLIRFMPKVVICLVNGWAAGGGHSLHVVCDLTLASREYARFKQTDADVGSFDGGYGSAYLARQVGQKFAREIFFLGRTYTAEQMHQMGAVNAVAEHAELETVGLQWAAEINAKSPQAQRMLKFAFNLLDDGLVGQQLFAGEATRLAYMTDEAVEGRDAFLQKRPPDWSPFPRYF
Mtb MbtI inh: MbtI salicylate synthase inhibition | AID 493033 | hit rate 0.89% among 100,000 | inhibition, % (test concentration not listed) | purified MbtI enzyme, fluorescence intensity read-out; in the data active = inhibition mostly above about 56%, no sharp cut-off; inactive = mostly below about 77%
PV pol inh: poliovirus RNA polymerase inhibition | hit rate 0.66% among 150,000 | poliovirus polymerase elongation, fluorescence polarization; stronger effect = lower value | AID 588519 | % elongation, % (compound at 16.7 µg/mL) | P03300; in the data active = % elongation below about 90%
* = called active by the depositor; i = inactive; nt = no result given. Most compounds without a hit are left out; they make up all but 1.5% or so of the library.

SMILES	AID504770	MenB inh	Mtb MbtI inh	PV pol inh
Cn1c(Cc2nnc3n2-c2ccccc2SC3)nc2ccccc21	0.25	-1	6	100
NC(=O)Cn1cnc2sc3c(c2c1=O)CCC3	-0.25	-24	nt	90*
COC(=O)C(N)C12CC3CC(CC(C3)C1)C2 (configuration not stated)	0.3	17	3	101
CC(CC(=O)O)NC(=O)c1ccc(OC(F)F)cc1 (configuration not stated)	0.45	-10	14	98
COc1ccc2c(c1)Cc1sc(NC(=O)c3ccccc3)nc1-2	0.6	nt	nt	nt
CCN1CCCc2cc(O)ccc21	0.15	nt	98*	nt
O=C(Nc1ccc(F)cc1)C(Sc1nnc(C2CC2)o1)c1ccccc1 (configuration not stated)	-0.4	-4	55*	96
Cc1ccc(CSc2nc(N)cc(N)n2)cc1	-0.35	36*	4	101
O=S(=O)(CCc1ccccc1)c1ccccc1	1.1	26*	-3	100
CN1C2CCC1CC(NC1CCCCC1)C2 (configuration not stated)	1.2	4	nt	80*
c1ccc(OCc2nnc3n2N=C(c2ccccc2)CS3)cc1	-0.3	-41	84*	93
CCNc1nc(N2CCCC2)nc(N2CCC(Cc3ccccc3)CC2)n1	0.7	nt	nt	nt
CN(CCC#N)CC1Cc2ccccc2O1 (configuration not stated)	1.3	45*	-1	103
O=C(O)c1cc(-c2ccccc2)nc2ccccc12	-0.65	1	nt	102
COc1ccc(-c2noc(CN(C(C)=O)C3CCCCC3)n2)cc1	-0.5	-48	-10	106
NNc1nc2cc(Cl)ccc2nc1Cl	-0.7	nt	nt	nt
CN(C)S(=O)(=O)c1cccc(C(=O)N=C=S)c1	-0.25	-67	96*	70*
CC1CCN(Cc2ccc(NC(=O)Nc3cn(C)c(=O)c4ccccc34)cc2)CC1	-0.4	-11	-29	101
Cn1ncc(S(=O)(=O)Cc2ccccc2)c(Cl)c1=O	-0.2	4	90*	98
O=C(Cc1ccccc1)Nc1sc2c(c1C(=O)Nc1ccc(Cl)cc1)CCCC2	nt	nt	nt	71*
Cc1ccc(C)c(C(=O)/C=C/C(=O)O)c1	-0.2	67*	nt	102
CN(C)CCC(=O)c1ccccc1	0.5	nt	22	103
CN(/C=C/C=[N+](C)c1ccccc1)c1ccccc1	-0.3	nt	7	104
COC(=O)c1c(-c2cccs2)csc1NC(=O)COc1ccccc1	nt	nt	nt	66*
O=C1C2CN3CN(C2)CC1(c1ccccc1)C3	0.25	34*	4	99
SMILES	AID504770	MenB inh	Mtb MbtI inh	PV pol inh
Cc1c(C)c(NC(=O)/C=C/C(=O)O)c(C)c(C)c1NC(=O)/C=C/C(=O)O	1.4	10	60*	103
O=C(O)c1cn(C2CC2)c2cc(N3CCN(C(=S)S)CC3)c(F)cc2c1=O	-8.3*	-77	nt	102
CCC(Sc1nc2ccccc2s1)C(=O)Nc1ccccc1C#N (configuration not stated)	0.05	nt	0	nt
O=C(CCc1nc2sc3c(c2c(=O)[nH]1)CCCC3)N1CCCCC1	0.65	nt	nt	nt
COC(=O)c1sccc1NC(=O)c1c(C)nn(-c2ccccc2)c1-n1cccc1	0.5	-24	-4	103
CCN(CCC#N)c1ccc(/C=C(\C#N)C(=O)NC(C)C)c(C)c1	0.8	-494	18	125
COC(=O)c1nn(-c2ccc(OC)cc2)c(=O)c2c(N)sc(C)c12	1.1	-55	77*	83*
S=c1[nH]nc(-c2ccncc2)o1	-0.45	nt	97*	nt
COc1nc(NC(=O)NS(=O)(=O)Nc2cccc3cccnc23)nc(OC)n1	0.55	7	2	79*
Oc1ccc(O)c(C2CC3CCC2C3)c1 (configuration not stated)	-0.4	-30	102*	99
Cc1cc(N)c(N)cc1C	-0.2	-17	-7	100
O=C(CSc1nnc(-c2cccs2)o1)Nc1ccc2c(c1)OC1(CCCCC1)O2	-0.95	-9	-4	113
Cn1cccc1C(=O)Nc1ccc(S(=O)(=O)N2CCOCC2)cc1	0.15	8	-5	102
Cc1cc2nc(CSc3nc4ccccc4[nH]3)cc(=O)n2o1	-2	1	3	100
COc1ccc(Cl)cc1CN1CCCCC1	-1.4	-14	nt	110
Clc1nc(Cl)nc(NNc2nc(Cl)nc(Cl)n2)n1	0.2	34*	-10	100
COc1ccc(Cl)cc1C(=O)NCCc1cc2ccc(C)cc2[nH]c1=O	-0.45	nt	nt	nt
COC(=O)/C=C/C(=O)Nc1ccccc1	-2.2	-11	101*	101
CCSc1nc(C(=O)O)cc(=O)[nH]1	0.7	nt	nt	nt
O=C(NCCCN1CCCC1)c1cc2cc3ccc(Cl)cc3nc2o1	0.75	nt	nt	nt
O=C(NN1C(=O)c2ccccc2C1=O)c1ccccc1	-0.6	8	nt	100
CCOc1cc(S(=O)(=O)NCCc2ccc(OC)c(OC)c2)c(OCC)cc1-n1cnnn1	1.9	44*	-18	103
COC(=O)/C=C1/OC(c2ccccc2)=CC1=O	1.6	-25	89*	139
CS(=O)(=O)c1ccc(F)cc1	0.45	7	2	103
Cc1cccc(NC(=S)Nn2c(O)c(C)sc2=S)c1	-0.6	-67	93*	99
SMILES	AID504770	MenB inh	Mtb MbtI inh	PV pol inh
CCn1c(=O)c2cc(C(=O)N(Cc3ccccc3)C(C)C)sc2c2ccccc21	-0.05	-10	38	100
CCN1/C(=C/c2scc[n+]2C)C=C(C)c2cc(OC)c3ccccc3c21	0.15	2	2	56*
NC(=O)CN1C(=O)C(O)(CC(=O)/C=C\c2ccccc2)c2ccccc21 (configuration not stated)	1.4	43*	22	102
CCn1cc(C(=O)O)c(=O)c2cc(Cl)ccc21	0.25	nt	nt	nt
O=C(/C=C/c1ccccc1)Oc1ccccc1	2.2	-11	5	104
Cc1cc(C)c(C#N)c(=N)o1	0.1	1	109	55*
O=C(O)/C=C1\OC(=O)c2ccccc21	-0.35	-6	-1	106
CCCc1n[nH]c(=S)n1N	1.6	-40	69*	101
CN(C)c1ccc(NC(=O)c2ccccn2)cc1	0	-32	11	99
COc1cccc(N2C(=O)CN=C2Nc2nc(C)cc(C)n2)c1	1.2	-8	nt	107
CCOC(=O)c1c(C)c(-c2ccccc2)n(CC(=O)NC2CCCC2)c1C	0.3	nt	nt	nt
CN(C)C(=O)CN1CCNCC1	2	-16	94	107
COc1cc(/C=N/NC(N)=O)cc(Br)c1OC	0.35	-8	4	106
NC(=O)c1cc(S(=O)(=O)NCc2ccccc2)cs1	nt	nt	nt	-12*
C=CCn1c(=O)[nH]c2nc3cc(N=CN(C)C)ccc3nc2c1=O	1.5	-49	6	-6.0*
CCCn1c(=O)c2ccccc2n2c(SCCCc3ccccc3)nnc12	-0.7	-22	9	nt
CCCCN(CC)CCCNC(=O)c1cc2c(-c3ccc(OC)c(OC)c3)nn(C)c2s1	nt	nt	nt	80*
CC(=O)OCCNc1nc(-c2ccccc2)nc2ccccc12	-0.65	nt	nt	nt
